According to PubChem BioAssay (NCI):
Compounds without any hit were thinned out: in the full panel of roughly 79,000, 15% have a hit. Activity calls are given as the source filed them. Cut-off read from the data, not from the text of the source: active = growth inhibition above about 70%; inactive = the rest.

Experiments:
[1] = NCI Yeast Anticancer Drug Screen. Data for the rad52 strain (AID 147);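 note: 0% = growth of vehicle-treated control cultures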; settings: S. cerevisiae rad52 mutant growth inhibition, stronger effect = higher value
In short: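 DNA repair-defective yeast; compound exposure; growth scored against vehicle controls.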

[2] = NCI Yeast Anticancer Drug Screen. Data for the wt1 strain (AID 149);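 note: 0% = growth of vehicle-treated wt1 cultures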; settings: S. cerevisiae wt1 strain (SPY 50644) growth inhibition, stronger effect = higher value
In short: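 The wt1 strain was treated with compounds, and growth was compared with vehicle-treated cultures to give inhibition.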

[3] = NCI Yeast Anticancer Drug Screen. Data for the rad50 strain (AID 155);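 note: 0% = growth of vehicle-only cultures of the same strain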; settings: S. cerevisiae rad50 strain growth inhibition, stronger effect = higher value
In short: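 Cells are treated with compound, grown, and their growth is then scored against vehicle-only cultures of the same repair-deficient yeast strain.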

[4] = NCI Yeast Anticancer Drug Screen. Data for the mec2-1 strain (AID 157); settings: S. cerevisiae mec2-1 strain, stronger effect = higher value
In short: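 Growth inhibition is read against vehicle-treated controls after compound exposure of the mec2-1 yeast strain, which is defective in DNA damage repair or cell cycle control.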

[5] = NCI Yeast Anticancer Drug Screen. Data for the rad14 strain (AID 159);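 note: 0% = growth of vehicle-treated control cultures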; settings: S. cerevisiae rad14 strain growth inhibition, stronger effect = higher value
In short: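 Readout: yeast growth inhibition, referenced to vehicle-only cultures. Strain bears a defined alteration in DNA damage repair.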

[6] = NCI Yeast Anticancer Drug Screen. Data for the sgs1 mgt1 strain (AID 161);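 note: 0% = growth of cultures given vehicle only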; settings: S. cerevisiae sgs1 mgt1 strain, stronger effect = higher value
In short: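 Percent growth inhibition was derived by comparing compound-exposed mutant yeast with vehicle-exposed cultures. The strain carries alterations in DNA damage repair.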

[7] = NCI Yeast Anticancer Drug Screen. Data for the CLN2oe strain (AID 163);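 note: 0% = growth of vehicle-only control cultures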; settings: S. cerevisiae CLN2oe strain, stronger effect = higher value
In short: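 Compound-treated yeast; growth vs vehicle ctrl = % inhibition. Genetically altered strain (cell-cycle control).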

[8] = NCI Yeast Anticancer Drug Screen. Data for the cln2 rad14 strain (AID 165);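 note: 0% = growth equal to vehicle treated cultures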; settings: S. cerevisiae cln2 rad14 strain, stronger effect = higher value
In short: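 Growth inhibition, relative to vehicle-treated controls, is the read-out. The test organism is a yeast strain with defined genetic alterations, cln2 rad14.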

[9] = NCI Yeast Anticancer Drug Screen. Data for the bub3 strain (AID 167); settings: S. cerevisiae bub3 mutant strain, stronger effect = higher value
In short: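 Part of a panel of yeast mutants defective in DNA damage repair or cell cycle regulation. Each strain is grown with compound, and inhibition is calculated relative to solvent-treated cultures.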

[10] = NCI Yeast Anticancer Drug Screen. Data for the wt2 strain (AID 169);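 note: 0% = growth of vehicle-treated yeast cultures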; settings: S. cerevisiae wt2 strain growth inhibition, stronger effect = higher value
In short: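 Compound exposure of yeast; growth compared with vehicle controls; inhibition reported.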

[11] = NCI Yeast Anticancer Drug Screen. Data for the mlh1 strain (AID 171);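 note: 0% = growth of vehicle-treated control cultures of the same strain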; settings: S. cerevisiae mlh1 strain growth inhibition, stronger effect = higher value
In short: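 Compounds are applied to a genetically altered yeast strain, and its growth is compared with that of vehicle-treated cultures to give percent inhibition.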

[12] = NCI Yeast Anticancer Drug Screen. Data for the mlh1 rad18 strain (AID 175); settings: S. cerevisiae mlh1 rad18 strain growth inhibition, stronger effect = higher value
In short: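 Cells of a genetically altered yeast strain, deficient in DNA damage repair, were treated with compound. Their growth was then compared with that of vehicle-treated cultures to give inhibition.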

[13] = NCI Yeast Anticancer Drug Screen. Data for the rad18 strain (AID 177); settings: S. cerevisiae rad18 mutant growth inhibition, stronger effect = higher value
In short: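 Compounds are applied to a repair-deficient yeast strain, and growth is compared with that of vehicle-treated cultures to give percent inhibition.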

[14] = NCI Yeast Anticancer Drug Screen. Data for the rad50EPP+ strain (AID 151);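 note: 0% = growth of vehicle-treated control cultures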; settings: S. cerevisiae rad50 mutant strain, stronger effect = higher value
In short: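 rad50EPP+ yeast treated with test compounds. Readout: growth vs vehicle control.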

[15] = NCI Yeast Anticancer Drug Screen. Data for the sgs1 strain (AID 173);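 note: 0% = growth of vehicle-only control cultures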; settings: S. cerevisiae sgs1 mutant, stronger effect = higher value
In short: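 Compounds applied to genetically altered yeast; growth compared with vehicle-treated cultures to give % inhibition.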

[16] = at 5.0 µM (retest, dose inferred, filed as 0.5)
[17] = at 50.0 µM (retest, dose inferred, filed as 5.0)

Measured: growth inhibition

CCCC/C([O-])=C1/C(=O)N(c2ccccc2)N=C1C.CCCC/C([O-])=C1/C(=O)N(c2ccccc2)N=C1C.[Cu+2]
inactive: [1]; at 1.2 µM 1% | [1]; at 3.7 µM 2% | [1]; at 11.0 µM 2% | [1]; at 33.0 µM 1% | [1]; at 100.0 µM -2% | [2]; at 1.2 µM 0% | [2]; at 3.7 µM -1% | [2]; at 11.0 µM -2% | [2]; at 33.0 µM -2% | [2]; at 100.0 µM -3% | [3]; at 1.2 µM 1% | [3]; at 3.7 µM 2% | [3]; [16] 28% | [3]; at 11.0 µM 2% | [3]; at 33.0 µM 1% | [3]; [17] 48% | [3]; at 50.0 µM -7.7% | [3]; at 100.0 µM 0% | [4]; at 1.2 µM -3% | [4]; at 3.7 µM -3% | [4]; [16] 10% | [4]; at 11.0 µM -6% | [4]; at 33.0 µM 1% | [4]; [17] 29% | [4]; at 50.0 µM -6.8% | [4]; at 100.0 µM -6% | [5]; at 1.2 µM 0% | [5]; at 3.7 µM 0% | [5]; at 11.0 µM -1% | [5]; at 33.0 µM -2% | [5]; at 100.0 µM -2% | [6]; [16] -2% | [6]; [17] 42% | [6]; at 50.0 µM -13.3% | [7]; at 1.2 µM -4% | [7]; at 3.7 µM -2% | [7]; at 11.0 µM 7% | [7]; at 33.0 µM 0% | [7]; at 100.0 µM 3% | [8]; [16] 27% | [8]; [17] 44% | [8]; at 50.0 µM 32.3% | [9]; at 1.2 µM -1% | [9]; at 3.7 µM -1% | [9]; [16] 26% | [9]; at 11.0 µM -4% | [9]; at 33.0 µM -2% | [9]; [17] 48% | [9]; at 50.0 µM -1% | [9]; at 100.0 µM -5% | [10]; at 1.2 µM 0% | [10]; at 3.7 µM 0% | [10]; at 11.0 µM -1% | [10]; at 33.0 µM -2% | [10]; at 100.0 µM -3% | [11]; at 1.2 µM 0% | [11]; at 3.7 µM -3% | [11]; at 11.0 µM -2% | [11]; at 33.0 µM -3% | [11]; at 100.0 µM -2% | [12]; [16] 6% | [12]; [17] 8% | [12]; at 50.0 µM -20.8% | [13]; at 1.2 µM -3% | [13]; at 3.7 µM -4% | [13]; at 11.0 µM -1% | [13]; at 33.0 µM -5% | [13]; at 100.0 µM -3%

CC(=O)OC1CCC2(C)C(=CC(C3C=C4CC(OC(C)=O)CCC4(C)C4=C3C3CC5OC6(CCC(C)CO6)C(C)C5C3(C)CC4)C3=C2CCC2(C)C3CC3OC4(CCC(C)CO4)C(C)C32)C1 (stereo unspecified)
inactive: [1]; at 1.2 µM 0% | [1]; at 3.7 µM 3% | [1]; at 11.0 µM 7% | [1]; at 33.0 µM 20% | [2]; at 1.2 µM 1% | [2]; at 3.7 µM -1% | [2]; at 11.0 µM 0% | [2]; at 33.0 µM 9% | [2]; at 100.0 µM 11% | [14]; at 1.2 µM 1% | [14]; at 3.7 µM 2% | [14]; at 11.0 µM 25% | [14]; at 33.0 µM 65% | [3]; at 1.2 µM 0% | [3]; at 3.7 µM 1% | [3]; [16] -7% | [3]; at 11.0 µM 2% | [3]; at 33.0 µM 6% | [3]; [17] 45% | [3]; at 100.0 µM 64% | [4]; at 1.2 µM -2% | [4]; at 3.7 µM 0% | [4]; [16] -12% | [4]; at 11.0 µM 1% | [4]; at 33.0 µM 9% | [4]; [17] 33% | [4]; at 50.0 µM 45% | [5]; at 1.2 µM 1% | [5]; at 3.7 µM 0% | [5]; at 11.0 µM 4% | [5]; at 33.0 µM 13% | [6]; [16] -10% | [6]; [17] 64% | [7]; at 1.2 µM -3% | [7]; at 3.7 µM -8% | [7]; at 11.0 µM -8% | [7]; at 33.0 µM -7% | [7]; at 100.0 µM 53% | [8]; [16] 37% | [8]; [17] 60% | [8]; at 50.0 µM -4.25% | [9]; at 1.2 µM 0% | [9]; at 3.7 µM -1% | [9]; [16] -2% | [9]; at 11.0 µM -3% | [9]; at 33.0 µM 2% | [9]; [17] 69% | [9]; at 100.0 µM 61% | [11]; at 1.2 µM -1% | [11]; at 3.7 µM 0% | [11]; at 11.0 µM 0% | [11]; at 33.0 µM 12% | [11]; at 100.0 µM 69% | [15]; at 1.2 µM -4% | [15]; at 3.7 µM -5% | [15]; at 11.0 µM 3% | [15]; at 33.0 µM 25% | [12]; [16] -28% | [13]; at 1.2 µM -1% | [13]; at 3.7 µM -3% | [13]; at 11.0 µM -3% | [13]; at 33.0 µM 8% | [13]; at 100.0 µM 51%
active: [1]; at 100.0 µM 88% | [14]; at 100.0 µM 76% | [3]; at 50.0 µM 91.3% | [4]; at 100.0 µM 75% | [5]; at 100.0 µM 84% | [6]; at 50.0 µM 90.7% | [9]; at 50.0 µM 74.2% | [15]; at 100.0 µM 72% | [12]; [17] 88% | [12]; at 50.0 µM 82.5%
